Six molecules from PubChem BioAssay can be followed below.

“And” between values parts separate entries of the source, which are not always exact repeats. Equal entries are not always repeated. The source made the active and inactive calls.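 How the source made its calls: active means compounds whose cell count with miR-34 switched on is under 0.7 times the count with it off; inactive means the rest.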

The nature of one assay: viability loss with induced miR-34 in A549 – imaging, A549 dox-inducible miR-34, nuclei and caspase counts, primary screen (AID 1347080). Further: test concentration not given here. Particulars: A549 miR-34 inducible, Hoechst nuclei count, 48 h; stronger effect = lower value.
For the molecule `CC1OC1P(=O)(O)O` (configuration not stated), the fold change was 1.08 (inactive) and 0.849 (inactive).
With `CCCCCCCCCCCCCC(=O)O[C@@H]1[C@@H](C)[C@@]2(O)[C@@H](C=C(CO)C[C@]3(O)C(=O)C(C)=C[C@@H]23)[C@@H]2C(C)(C)[C@]12OC(C)=O`, the fold change is 0.96 (inactive).
As for `CC(N)C(=O)OC(C)(C)Cc1ccc(Cl)cc1` (configuration not stated), the fold change is 1.02 (inactive).
Take `C[N+]1(C)C2CC(OC(=O)[C@@H](CO)c3ccccc3)CC1C1OC12` (some centres not stated): the fold change is 0.839 (inactive).
Take `CC[C@@]1(C2O[C@@H](C3O[C@@](O)(CC)[C@H](C)C[C@@H]3C)C[C@@H]2C)CC[C@H]([C@]2(C)CCC3(C[C@H](O)[C@@H](C)[C@@H]([C@H](C)[C@@H](OC)[C@H](C)C(=O)O)O3)O2)O1` (some centres not stated): the fold change was 1.04 (inactive).

Staying with this assay, now noted: A549 miR-34 inducible, Hoechst nuclei count, 48 h; measured here: relative caspase fold change +Dox/-Dox.
On to `CC1OC1P(=O)(O)O` (configuration not stated), for which the fold change was 1.1 and 5.83.
In the case of `CCCCCCCCCCCCCC(=O)O[C@@H]1[C@@H](C)[C@@]2(O)[C@@H](C=C(CO)C[C@]3(O)C(=O)C(C)=C[C@@H]23)[C@@H]2C(C)(C)[C@]12OC(C)=O`, the fold change worked out at 1.01.
On to `CC(N)C(=O)OC(C)(C)Cc1ccc(Cl)cc1` (configuration not stated), for which the fold change came to 1.79.
Take `C[N+]1(C)C2CC(OC(=O)[C@@H](CO)c3ccccc3)CC1C1OC12` (some centres not stated): the fold change came to 1.06.
In the case of `CC[C@@]1(C2O[C@@H](C3O[C@@](O)(CC)[C@H](C)C[C@@H]3C)C[C@@H]2C)CC[C@H]([C@]2(C)CCC3(C[C@H](O)[C@@H](C)[C@@H]([C@H](C)[C@@H](OC)[C@H](C)C(=O)O)O3)O2)O1` (some centres not stated), the fold change worked out at 1.48.
As for `N[C@@H](CC(=O)N1CCn2c(nnc2C(F)(F)F)C1)Cc1cc(F)c(F)cc1F`, the fold change was 5.09.

Still in this assay, the particulars now being: A549 miR-34 inducible, Hoechst nuclei count, 48 h; measured here: total cells with miR-34 induction; stronger effect = lower value.
Turning to `CC1OC1P(=O)(O)O` (configuration not stated), the cell count was 10700 and 11000.
Take `CCCCCCCCCCCCCC(=O)O[C@@H]1[C@@H](C)[C@@]2(O)[C@@H](C=C(CO)C[C@]3(O)C(=O)C(C)=C[C@@H]23)[C@@H]2C(C)(C)[C@]12OC(C)=O`: the cell count came to 240.
`CC(N)C(=O)OC(C)(C)Cc1ccc(Cl)cc1` (configuration not stated) gave a cell count of 10500.
Take `C[N+]1(C)C2CC(OC(=O)[C@@H](CO)c3ccccc3)CC1C1OC12` (some centres not stated): the cell count is 10100.
On the same count and under the same terms, next, `CC[C@@]1(C2O[C@@H](C3O[C@@](O)(CC)[C@H](C)C[C@@H]3C)C[C@@H]2C)CC[C@H]([C@]2(C)CCC3(C[C@H](O)[C@@H](C)[C@@H]([C@H](C)[C@@H](OC)[C@H](C)C(=O)O)O3)O2)O1` (some centres not stated): 3480.
Regarding `N[C@@H](CC(=O)N1CCn2c(nnc2C(F)(F)F)C1)Cc1cc(F)c(F)cc1F`, the cell count came to 11900.
